Data reported in PubChem BioAssay AID602433 (Southern Research Specialized Biocontainment Screening …, 2012).
Potency and affinity values are given separately. Results filed as inconclusive are left out. Where a call stands in place of a potency, no number is given. Calls of active or inactive are those of the source. The rule behind the calls is not given here.

Assay: THP-1 cell cytotoxicity, cytotoxicity control, set 6 (AID 602433)
Conditions: THP-1 cell viability, cytotoxicity CC50; series mostly up to 100 µM

Row | Compound | outcome
1 | CC(C)CCNC(=O)CSc1nc2c(c(=O)[nH]1)CCCCC2 | inactive
2 | O=C(c1ccc(CNc2c(N3CCCC3)c(=O)c2=O)cc1)N1CCC(c2ccccc2)CC1 | inactive
3 | O=C(CSc1nc2c(c(=O)[nH]1)CCCC2)NC1CCCCC1 | inactive
4 | COC(=O)C(Cc1ccccc1)NC(=O)CSc1nc2ccccc2c(=O)[nH]1 (stereo not drawn) | inactive
5 | O=C(c1ccc(CNc2c(N3CCCC3)c(=O)c2=O)cc1)N1CCN(c2ccccc2)CC1 | inactive
6 | O=C(c1ccc(CNc2c(N3CCOCC3)c(=O)c2=O)cc1)N1CCN(c2ccccc2)CC1 | inactive
7 | O=C(NCc1ccc(C(=O)N2CCN(c3ccccc3)CC2)cc1)NC1CCCCC1 | inactive
8 | O=C(CSc1nc2c(c(=O)[nH]1)CCC2)NC1CCCCC1 | inactive
